This note sets out measurements from PubChem BioAssay (NCI).

Common to all, as to experiment: NCI-60 one-dose screen, 48 h (100 = growth as untreated, 0 = no growth, -100 = all killed)
What all share (details): 10 µM

The subject of assay [1] is NCI-H23 lung.
The test system of assay [2] is NCI-H226 lung.
The subject of assay [3] is NCI-H322M lung.
Assay [4] relates to HOP-62 NSCLC.
The test system of assay [5] is NCI-H460 lung.
Assay [6] relates to HOP-92 NSCLC.
For assay [7], the system named is NCI-H522 lung.
The test system of assay [8] is A549/ATCC NSCLC.
Assay [9] relates to 786-0 renal.
The test system of assay [10] is COLO 205 colon.
Assay [11] relates to DU-145 prostate.
The subject of assay [12] is K-562 leukemia.
In assay [13] the test system is MALME-3M melanoma.
The subject of assay [14] is MDA-MB-231 breast.
Assay [15] deals with RXF 393 renal.
Assay [16] concerns SF-268 CNS.
Assay [17] concerns SF-295 CNS.
Assay [18] has as its system SF-539 CNS.
Assay [19] deals with UACC-257 melanoma.
Assay [20] deals with M14 melanoma.

Molecules are shown by their SMILES. Compounds without any hit were thinned out: in the full panel of roughly 83,000, 20% have a hit.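 A percent growth of 40 corresponds to 60% growth inhibition; 0 means no net growth; -100 means all cells died. Active threshold: below 10.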 Values without a mark were called inactive. Calls of active or inactive are those of the source.

In the case of `CCCCC(CC#N)(CCC)CCC`, the growth in [1] is 105%; in assay [2], 109%; in assay [3] it was 95.6%; in assay [4] it was 116%; in [5], 109%; in assay [6] it was 99.7%. Further, the growth was 97.5% in [7]; 94.4% in assay [8]; 95.5% in assay [9]; 106% in assay [10]; 108% in [11]; 101% in assay [12]. Besides, the growth was 82.7% in [13]; 126% in [14]; 126% in [15]; 101% in assay [16]; 96.7% in assay [17]; 100% in assay [18]. Moreover, the growth in [19] was 110%; in assay [20] it was 97.4%.
In the case of `N#CCC1CCCC1`, the growth in assay [1] is 115%; in assay [2] it was 107%; in assay [3] it was 111%; in assay [4], 92.7%; in assay [5] it was 105%; in assay [6] it was 80%. The growth in [7] was 109%; in [8], 101%; in [9], 96.3%; in assay [10] it was 109%; in assay [11] it was 127%; in assay [12], 106%. The growth is 114% in assay [13]; 104% in assay [14]; 107% in assay [15]; 114% in assay [16]; 90.6% in assay [17]; 111% in [18]. Moreover, the growth in assay [19] is 100%; in [20], 105%.
In the case of `O=[N+]([O-])c1cc2ncccc2c2ncccc12`, the growth is 81.3% in [1]; 96.3% in assay [2]; 80.3% in [3]; 137% in assay [4]; 66.9% in [5]; 109% in assay [6]. Besides, the growth in assay [7] is 15.8%; in [8] it was 88.4%; in assay [9], 110%; in [10], 95.6%; in [11] it was 89.7%; in assay [12], 49.3%. Besides, the growth in [13] is 72.8%; in [14], 60.6%; in [15] it was 92.4%; in assay [16] it was 91.5%; in assay [17], 134%; in assay [18], 93.6%. Besides, the growth in [19] was 90.5%; in assay [20] it was 84.5%.
For the molecule `Cc1ccc2nc(-c3ccc(OCC(=O)N=Nc4c(O)[nH]c5ccccc45)cc3)[nH]c2c1`, the growth in assay [1] was 94.9%; in assay [2] it was 92.6%; in [3], 91.3%; in assay [4], 104%; in [5], -13.4% (active); in [6] it was 81.9%. The growth in [7] is 79.4%; in [8], 79.2%; in assay [9] it was 36.1%; in assay [10], 58.4%; in assay [11] it was 73.3%; in assay [12] it was 5.23% (active). The growth in assay [13] was 95.8%; in assay [14] it was 74.4%; in assay [15], 102%; in assay [16], 102%; in assay [17], 97.1%; in [18], 100%. Also, the results for the growth in assay [19] and in assay [20] were 103% and 77.3%, respectively.
As for `CCN1CCN(c2ccc(Nc3ncnc4c3nnn4CCc3cc(OC)cc(OC)c3)cc2)CC1`, the growth in assay [1] is 88.8%; in [2], 85.8%; in assay [3], 95.6%; in assay [4], 99.4%; in [5], 106%; in assay [6], 89.6%. Further, the growth in assay [7] is 96.1%; in assay [8], 95.5%; in assay [9], 99.6%; in assay [10], 89.3%; in assay [11] it was 104%; in [12], 77.7%. Besides, the growth in assay [13] is 92.6%; in assay [14], 95.4%; in assay [15] it was 97.7%; in [16], 97.4%; in assay [17] it was 90.2%; in [18], 95.5%. Also, the growth in [19] was 84.8%; in [20], 98.6%.
For the molecule `COc1cc2ccnc(C=O)c2cc1OC`, the growth is 83.5% in [1]; 101% in [2]; 87.5% in [3]; 89.7% in assay [4]; 107% in assay [5]; 51.2% in [6]. The growth in [7] was 68.4%; in [8], 101%; in assay [9] it was 99.9%; in assay [10], 92.9%; in assay [11], 69.8%; in assay [12] it was 31.2%. The growth in [13] is 58.8%; in [14], 75.3%; in [15], 67.6%; in assay [16], 92%; in assay [17] it was 96.5%; in [18], 65.6%. Moreover, the growth in [19] was 83.2%; in assay [20] it was 67.8%.
Regarding `O=C(Nc1ccc(Oc2ccc(Nc3nc4ccccc4s3)cc2)cc1)Nc1ccc(Cl)c(Cl)c1`, the growth is 8.31% (active) in assay [1]; 46.5% in [2]; 56.6% in assay [3]; 47% in assay [4]; 15.8% in assay [5]; 37.9% in assay [6]. The growth in assay [7] is 7.82% (active); in [8], 32.8%; in [9], 43.3%; in [10], 31.1%; in [11], 39.1%; in [12] it was 21.9%. Moreover, the growth in assay [13] is 47.9%; in assay [14] it was 22.8%; in assay [15], 56.5%; in [16] it was 35.9%; in [17] it was 17.8%; in assay [18] it was 50.9%. The figures for the growth in assay [19] and in [20] were 61.3% and 26.3%, respectively.
For `Clc1cc(Cl)c(OCCCCCCN2CCNCC2)c(Cl)c1`, the growth in [1] is 53.9%; in assay [2] it was 94%; in assay [3] it was 78.3%; in assay [4] it was 77.6%; in assay [5], -39.8% (active); in assay [6] it was -0.831% (active). Besides, the growth in assay [7] was 55.1%; in assay [8], 53.8%; in [9], 23.1%; in assay [10] it was -71.3% (active); in assay [11] it was 67.1%; in assay [12], -43.6% (active). Moreover, the growth is 50.1% in assay [13]; -8.55% (active) in assay [14]; 24.1% in assay [15]; 55.3% in [16]; -37.8% (active) in assay [17]; 49% in assay [18]. Also, the growth in assay [19] was -1.75% (active); in assay [20], -43.9% (active).
